Source: PubChem BioAssay (NCATS)
“And” between values parts separate entries of the source, which are not always exact repeats. Identical values can stand only once. A number with no mark means an inactive call. Inconclusive results are not listed. The source made the active and inactive calls. Calls follow the shape of the dose curve; as a rule, active = well fitted curve in the direction sought with a large enough effect; inconclusive = small, poorly fitted or top-dose-only effect, or another doubt; inactive = no such curve, though single readings can be large; an effect the other way counts as inactive or inconclusive.

Assays:
[1] = target: Cytochrome P450 3A4 (Homo sapiens) (UniProt P08684); experiment: qHTS Assay for Inhibitors and Substrates of Cytochrome P450 3A4 (AID 884); also: potency is read from the fitted curve at half-maximal effect; nearly all actives have a fitted effect of over 50% in size
Cytochrome P450 3A4 (Homo sapiens), sequence (P08684 whole entry, looked up): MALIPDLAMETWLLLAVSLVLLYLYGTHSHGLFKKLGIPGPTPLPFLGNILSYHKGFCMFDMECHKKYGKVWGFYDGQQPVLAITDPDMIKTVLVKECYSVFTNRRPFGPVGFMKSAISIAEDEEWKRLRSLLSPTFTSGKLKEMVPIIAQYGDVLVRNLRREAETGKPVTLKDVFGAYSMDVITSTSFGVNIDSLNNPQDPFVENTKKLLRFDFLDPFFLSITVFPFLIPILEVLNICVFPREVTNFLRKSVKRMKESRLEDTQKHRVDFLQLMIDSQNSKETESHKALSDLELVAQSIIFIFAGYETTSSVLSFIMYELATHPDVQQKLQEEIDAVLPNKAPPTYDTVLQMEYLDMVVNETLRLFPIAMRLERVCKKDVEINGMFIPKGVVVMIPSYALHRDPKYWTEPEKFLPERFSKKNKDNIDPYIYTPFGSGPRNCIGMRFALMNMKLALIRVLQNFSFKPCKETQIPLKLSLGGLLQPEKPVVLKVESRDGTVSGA
Method in brief: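 20 nM human CYP3A4 with 25 uM Luciferin-PPXE (at KM) in 200 mM KPO4, preincubated 10 min with compound; NADPH regeneration started a 60 min RT reaction. Luciferin detected by luminescence, normalized to 57 uM ketoconazole as full inhibition.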

[2] = target: Cytochrome P450 3A4 (Homo sapiens) (UniProt P08684); experiment: qHTS Assay for Activators of Cytochrome P450 3A4 (AID 885); also: nearly all actives have a fitted effect of over 65% in size
Method in brief: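 Steps: enzyme/substrate mix dispensed; compound added, 10 min RT; NADPH regeneration solution added, 60 min RT; luciferin detection buffer stops reaction; 20 min later luminescence measured.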

Compound: Cc1ccc(C(=O)[C@@H]2[C@H]3C4COC(O4)C(=O)[C@@H]3[C@H]3C=Cc4ccccc4N32)cc1 (stereo partly drawn)
- Potency [1]: 25.1 µM (active)
- Potency [2]: inactive

Compound: CN1C[C@@H]2C(c3ccccc3)C3(c4cccnc4)CC2(C3)[C@H]1c1ccccc1 (stereo partly drawn)
- Potency [1]: 2.51 µM (active)
- Potency [2]: inactive

Compound: Cn1c(=O)c(C(=O)COC(=O)c2cc(C(F)(F)F)nc3c(C(F)(F)F)cccc23)c(N)n(CC2CC2)c1=O
- Potency [1]: 3.98 µM (active)
- Potency [2]: inactive

Compound: Cc1cc2c(nc1C)CCCCN2C[C@H](C)O/N=C\[C@@H](C)[C@H](OCc1ccccc1)C(C)C
- Potency [1]: 3.98 µM (active)
- activity change, positive = activation [2]: -76.1% [at 11.4 µM]

Compound: CC(C)c1ccccc1S(=O)(=O)c1cc(N)c2ncccc2c1[N+](=O)[O-]
- Potency [1]: 1 µM (active)
- Potency [2]: inactive

Compound: C=C1C(=O)OC2C[C@@]3(C)CCCC(=C)[C@@H]3CC12 (stereo partly drawn)
- Potency [1]: 10 µM (active)
- Potency [2]: inactive

Compound: C/C(CCN1CCCc2nc(C)c(C)cc21)=N\O[C@@H](C)CN1CCCCc2nc(C)c(C)cc21
- Potency [1]: 3.98 µM (active)
- activity change, positive = activation [2]: -69.7% [at 11.4 µM]

Compound: CCC1=C2CC[C@H]3C(=O)NC(=O)[C@H]3[C@H]2[C@@]2(C)C(=NCCc3c[nH]c4ccccc34)OC(=O)N2C1=O
- Potency [1]: 12.6 µM (active)
- Potency [2]: inactive

Compound: CN1C[C@@H]2C(c3ccc(Cl)nc3)C3(c4ccccc4)CC2(C3)[C@H]1c1ccccc1 (stereo partly drawn)
- Potency [1]: 12.6 µM (active)
- Potency [2]: inactive

Compound: COC(=O)[C@@H]1C[C@H]2CC[C@H](O)C[C@H]2N1Cc1c(F)cccc1Cl
- Potency [1]: 15.8 µM (active)
- Potency [2]: inactive

Compound: COc1ccc2c(c1)OC/C(=C/c1ccc(OC)c(OC)c1)C2=O
- Potency [1]: 7.94 µM (active)
- Potency [2]: inactive

Compound: O=C1[C@H]2[C@H]3[C@H](O)[C@H](O)C/C(=N/OC[C@@H](O)COCc4ccco4)[C@@H]3CC[C@@H]2C(=O)N1Cc1ccccc1
- Potency [1]: 3.16 µM (active)
- activity change, positive = activation [2]: -71.1% [at 11.4 µM]

Compound: CCC1=C2CC[C@H]3C(=O)N(C)C(=O)[C@H]3[C@H]2[C@@]2(Cc3ccccc3)C(=NCCc3c[nH]c4ccccc34)OC(=O)N2C1=O
- Potency [1]: 1.26 µM (active)
- Potency [2]: inactive

Compound: COC(=O)c1ccc(C23CC4(C2)[C@H](CN(Cc2cccnc2)[C@@H]4c2ccccc2)C3c2ccc(C(F)(F)F)cc2)cc1 (stereo partly drawn)
- Potency [1]: 5.01 µM (active)
- Potency [2]: inactive

Compound: CCC1=C(OC(=O)N(CC)CC)N2C(=O)OC(=NCCOC)[C@]2(C)[C@H]2C1=CC[C@H]1C(=O)N(CC)C(=O)[C@H]12
- Potency [1]: 7.94 µM (active)
- Potency [2]: inactive

Compound: Cc1ccc(S(=O)(=O)N[C@H]2COC(=O)C/C=C\[C@@H](C)[C@H](NS(=O)(=O)c3ccc(C)cc3)COC(=O)C/C=C\[C@H]2C)cc1
- Potency [1]: 3.16 µM (active)
- activity change, positive = activation [2]: -62.5% [at 11.4 µM]

Compound: CCC1=C(OC(=O)N(CC)CC)N2C(=O)OC(=NCC(=O)OC)[C@]2(C)[C@H]2C1=CC[C@H]1C(=O)N(CC)C(=O)[C@H]12
- Potency [1]: 6.31 µM (active)
- Potency [2]: inactive

Compound: CCC1=C2CC[C@H]3C(=O)N(CC(=O)OC)C(=O)[C@H]3[C@H]2[C@@]2(C)C(=NCCc3c[nH]c4ccccc34)OC(=O)N2C1=O
- Potency [1]: 6.31 µM (active)
- Potency [2]: inactive

Compound: c1ccc(C2[C@H]3CN(Cc4cccnc4)[C@H](c4ccccc4)C34CC2(c2cccnc2)C4)cc1 (stereo partly drawn)
- Potency [1]: 1.58 µM (active)
- Potency [2]: inactive

Compound: COC(=O)c1cccc(C23CC4(C2)[C@H](CN(C)[C@@H]4c2ccccc2)C3c2ccc(C(F)(F)F)cc2)c1 (stereo partly drawn)
- Potency [1]: 12.6 µM (active)
- Potency [2]: inactive

Compound: COC(=O)[C@@H]1C[C@@H]2CC[C@@H](O)C[C@@H]2N1CC1CCCCC1
- Potency [1]: 12.6 µM (active)
- Potency [2]: inactive

Compound: CCC1=C(OC(=O)N(CC)CC)N2C(=O)OC(=NCC3CC3)[C@]2(C)[C@H]2C1=CC[C@H]1C(=O)N(C)C(=O)[C@H]12
- Potency [1]: 10 µM (active)
- Potency [2]: inactive

Compound: O=C(N/N=C1/C[C@@H](O)[C@@H](O)[C@@H]2[C@@H]3C(=O)N(Cc4ccc5c(c4)OCO5)C(=O)[C@H]3CC[C@@H]12)OCc1ccccc1
- Potency [1]: 1.26 µM (active)
- activity change, positive = activation [2]: -74.6% [at 11.4 µM]

Compound: COC(=O)N1[C@H](Cc2ccccc2)C=C[C@]1(C)C(=O)NCc1ccc(N(C)C)cc1
- Potency [1]: 0.794 µM (active)
- Potency [2]: inactive

Compound: Cc1ccc2oc(=O)c3c4cc(O)c(O)cc4oc3c2c1
- Potency [1]: 20 µM (active)
- Potency [2]: inactive

Compound: COc1cc(O)c(C(=O)/C=C/c2ccc(O)c(OC)c2)c(OC)c1
- Potency [1]: 7.94 µM (active)
- Potency [2]: inactive

Compound: CC(C)=CCC/C(C)=C/COc1c2occc2cc2ccc(=O)oc12
- Potency [1]: 1.26 µM (active)
- Potency [2]: inactive

Compound: CCC1=C2CC[C@H]3C(=O)N(c4ccccc4)C(=O)[C@H]3[C@H]2[C@@]2(C)C(=NCc3ccccc3)OC(=O)N2C1=O
- Potency [1]: 3.98 µM (active)
- Potency [2]: inactive

Compound: FC(F)(F)c1ccc(C2[C@H]3CN(Cc4cccnc4)[C@H](c4ccccc4)C34CC2(c2cccnc2)C4)cc1 (stereo partly drawn)
- Potency [1]: 2 µM (active)
- Potency [2]: inactive

Compound: Cn1c(=O)c(C(=O)COC(=O)c2cc(-c3ccco3)nc3ccccc23)c(N)n(Cc2ccccc2)c1=O
- Potency [1]: 12.6 µM (active)
- Potency [2]: inactive

Compound: COC(=O)[C@@H]1C[C@H]2CC[C@H](O)C[C@H]2N1Cc1ccccc1OS(=O)(=O)c1ccc(C)cc1
- Potency [1]: 2 µM (active)
- Potency [2]: inactive

Compound: FC(F)(F)c1ccc(CN2C[C@@H]3C(c4ccc(Cl)nc4)C4(c5cccnc5)CC3(C4)[C@H]2c2ccccc2)cc1 (stereo partly drawn)
- Potency [1]: 15.8 µM (active)
- Potency [2]: inactive

Compound: CCC1=C(OC(=O)N(CC)CC)N2C(=O)OC(=NCC3CC3)[C@]2(Cc2ccccc2)[C@H]2C1=CC[C@H]1C(=O)N(c3ccccc3)C(=O)[C@H]12
- Potency [1]: 2.51 µM (active)
- Potency [2]: inactive

Compound: COCCN=C1OC(=O)N2C(=O)C3=C4C(C[C@H]5C(=O)N(CC(=O)OC)C(=O)[C@H]5[C@H]4[C@@]12Cc1ccccc1)[C@H]1C(=O)N(CC(=O)OC)C(=O)[C@H]1[C@H]3C (stereo partly drawn)
- Potency [1]: 15.8 µM (active)
- Potency [2]: inactive

Compound: COc1c(O)c(O)cc2c1oc1c3ccccc3oc(=O)c21
- Potency [1]: 25.1 µM (active)
- Potency [2]: inactive

Compound: C/C(CCN1CCc2nc(-c3ccccc3)c(-c3ccccc3)cc2C1)=N\O[C@@H](C)CN1CCCCc2nc(C)c(C)cc21
- Potency [1]: 3.98 µM (active)
- activity change, positive = activation [2]: -84.8% [at 11.4 µM]

Compound: C=CC[C@@H]1C=C[C@@H](O/N=C\[C@@H](OC)[C@H](C)/C=C\CC(=O)OC)[C@@H](CO)O1
- Potency [1]: 3.16 µM (active)
- activity change, positive = activation [2]: -64.1% [at 11.4 µM]

Compound: CC(=O)OC[C@@H]1O[C@H](C/C=N\O[C@@H](C)c2cc(-c3c(C)cc(C)cc3C)no2)C=C[C@@H]1OC(C)=O
- Potency [1]: 3.16 µM (active)
- activity change, positive = activation [2]: -77.7% [at 11.4 µM]

Compound: CCC1=C2CC[C@H]3C(=O)N(CC(=O)OC)C(=O)[C@H]3[C@H]2[C@@]2(C)C(=O)N(Cc3ccccc3)C(=O)N2C1=O
- Potency [1]: 15.8 µM (active)
- Potency [2]: inactive

Compound: COc1ccc(O[C@H]2C=C[C@@H](c3ccccc3)O[C@H]2COC(=O)CC/C(C)=N\O[C@@H](C)c2cc(-c3c(C)cc(C)cc3C)no2)cc1
- Potency [1]: 3.16 µM (active)
- activity change, positive = activation [2]: -63.2% [at 11.4 µM]

Compound: CCCNC(=O)OC[C@@H]1O[C@H](CCO/N=C(\C)CCN2CCCc3nc(C)c(C)cc32)C=C[C@@H]1Oc1ccc(OC)cc1
- Potency [1]: 3.98 µM (active)
- activity change, positive = activation [2]: -70.1% [at 11.4 µM]

Compound: COC(=O)[C@@H]1C[C@@]2(O)[C@H](O)[C@H](O)[C@H](O)C[C@H]2N1Cc1ccccc1OS(=O)(=O)c1ccc(C)cc1
- Potency [1]: 7.94 µM (active)
- Potency [2]: inactive

Compound: O=c1oc2ccccc2c2oc3cc(O)c(O)cc3c12
- Potency [1]: 20 µM (active)
- Potency [2]: inactive

Compound: CC(=O)OC[C@@H]1O[C@H](CCO/N=C(\C)CCC(=O)OC[C@@H]2O[C@H](C#Cc3ccccc3)C=C[C@@H]2Oc2ccc(C)cc2)C=C[C@@H]1OC(C)=O
- Potency [1]: 3.16 µM (active)
- activity change, positive = activation [2]: -92.8% [at 11.4 µM]

Compound: N#Cc1ccc(C23CC4(C2)[C@H](CN(Cc2cccnc2)[C@@H]4c2ccccc2)C3c2ccc(C(F)(F)F)cc2)cc1 (stereo partly drawn)
- Potency [1]: 6.31 µM (active)
- Potency [2]: inactive

Compound: CCC1=C2CC[C@H]3C(=O)N(CC)C(=O)[C@H]3[C@H]2[C@@]2(Cc3ccccc3)C(=NCC3CC3)OC(=O)N2C1=O
- Potency [1]: 2.51 µM (active)
- Potency [2]: inactive

Compound: Clc1ccc2nc(-c3ccccc3)[nH]c2c1
- Potency [1]: 12.6 µM (active)
- Potency [2]: inactive

Compound: COC(=O)[C@@H]1C[C@H]2CC[C@H](O)C[C@H]2N1Cc1ccc(Cl)cc1
- Potency [1]: 12.6 µM (active)
- Potency [2]: inactive

Compound: CCCNC(=O)OC[C@@H]1O[C@H](CCO/N=C(\C)CCN2CCc3nc(CC)c(CC)cc3C2)C=C[C@@H]1Oc1ccc(OC)cc1
- Potency [1]: 3.98 µM (active)
- activity change, positive = activation [2]: -86.1% [at 11.4 µM]

Compound: COC(=O)c1cccc(C23CC4(C2)[C@H](CN(Cc2cccnc2)[C@@H]4c2ccccc2)C3c2ccccc2)c1 (stereo partly drawn)
- Potency [1]: 1.58 µM (active)
- Potency [2]: inactive

Compound: CCC1=C(OC(=O)N(CC)CC)N2C(=O)OC(=NCCc3c[nH]c4ccccc34)[C@]2(Cc2ccccc2)[C@H]2C1=CC[C@H]1C(=O)NC(=O)[C@H]12
- Potency [1]: 2 µM (active)
- Potency [2]: inactive

Compound: CCC1=C(OC(=O)N(CC)CC)N2C(=O)OC(=NCc3ccccc3)[C@]2(C)[C@H]2C1=CC[C@H]1C(=O)NC(=O)[C@H]12
- Potency [1]: 5.01 µM (active)
- Potency [2]: inactive

Compound: CCC1=C(OC(=O)N(CC)CC)N2C(=O)OC(=NCCOC)[C@]2(Cc2ccccc2)[C@H]2C1=CC[C@H]1C(=O)NC(=O)[C@H]12
- Potency [1]: 6.31 µM (active)
- Potency [2]: inactive

Compound: C/C(CCN1CCCCc2nc(C)c(C)cc21)=N\O[C@@H](C)c1cn([C@H](CO)Cc2ccccc2)nn1
- Potency [1]: 3.98 µM (active) and 5.01 µM (active)
- activity change, positive = activation [2]: -72.3% [at 11.4 µM] and -80.4% [at 11.4 µM]
